# Bioassay records deposited in PubChem BioAssay by several laboratories.
# WT yeast gro inh = growth inhibition of WT yeast, mitochondrial fusion screen. mitochondrial fusion phenotypic screen, WT strain. inhibition, % at 10 µM. actives 2.1% (n = 190,000); in the data active means inhibition above about 58%; tested in S. cerevisiae
# Lmaj promast = reduces viability of Leishmania major promastigotes. actives 9% (n = 200,000). resazurin fluorescence viability. inhibition, % at 10 µM. AID 1063; in the data active means inhibition above about 50%;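 further: promastigotes grown with compound for 44 hours at 28 °C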
# CHOP inhibitor = CHOP inhibition in unfolded protein response; CHO-K1 CHOP-promoter luciferase, tunicamycin-induced, 15-18 h; inhibition, % at 10 µM; actives 3.8% (n = 220,000); AID 2732;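 active means compounds that reduced the stress-induced luciferase reporter signal by more than about 70% of percent inhibition, limit read from the data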;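 further: 0% = tunicamycin plus vehicle and 100% = wells without tunicamycin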
# RAM network inh = inhibitors of the yeast RAM network | AID 868 | actives 1.8% (n = 190,000) | inhibition, % at 50 µM | S. cerevisiae dse1pr::URA3 reporter, 5-FOA growth OD615, 2 d; analog-sensitive cbk1-as2 kinase mutant strain;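 active means inhibition above a set limit, 3 SD over mean compound inhibition, cut at about 8.4% in these data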;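 further: 0% = DMSO-only wells with no growth and 100% = 10 µM 1-NA-PP1 full growth; inhibition rescues growth on 5-FOA so higher OD means more RAM inhibition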
# * marks the source's active call; other numbers are inactive results; . = not tested or not shown. Sampled rows, rich in hits. Any-hit rate of the full collection: about 13%.
SMILES,WT yeast gro inh,Lmaj promast,CHOP inhibitor,RAM network inh
Clc1ccc(OCCn2ccnc2)c2ccccc12,13,96*,7,2
C/C(N)=C(/C#N)C(=O)COC(=O)CC1CCCC1,.,-1,.,.
CC1CC(C)(C)NC(=S)N1CCC(=O)N1CCc2ccccc2C1 (stereo unspecified),10,3,4,0
CCc1n[nH]c(=S)n1/N=C/c1ccc(N(C)c2ccccc2)cc1,72*,29,17,-1
CCc1cc(OCCOCCN(C)C)ccc1Cl,8,98*,34,1
Cc1ccc(C(=O)Nc2cccc(C(=O)NCc3ccccc3)c2)o1,7,92*,29,1
Cc1nc(Cl)nc(N(C)c2ccccc2)c1[N+](=O)[O-],.,.,-35,.
Cc1ccc(/C=N\NC(=O)c2cc([N+](=O)[O-])cc([N+](=O)[O-])c2)o1,-7,58*,-1,3
O=C(O)Cc1sc(Nc2ccc(F)cc2)nc1-c1cccs1,22,-8,-20,2
CN(C)S(=O)(=O)c1ccc(Cl)c(NC(=O)CN2CCCCCC2)c1,-10,4,16,1
O=C(CSc1ncnc2c1cnn2-c1ccc(Cl)cc1)NCc1ccc2c(c1)OCO2,-5,52*,72*,2
COc1ccc(Cl)cc1C(=O)NCC(C)C,-2,-2,0,-1
Nc1oc2ccc(F)cc2c(=O)c1C=O,-9,-3,-4,-1
CCOC(=O)CCNC(=O)Nc1ccc2nc(C)n(Cc3ccc(Cl)cc3)c(=O)c2c1,2,8,7,2
CCN(CC)c1ccc(NC(=O)c2cc(Cl)ccc2OC)cc1,41,99*,15,1
CCOC(=O)C1=C(N)OC2=C(C(=O)CC(C)(C)C2)C1c1cccnc1 (stereo unspecified),-12,78*,9,0
Cc1ccc2[nH]c(=O)c(CN(Cc3nnnn3C3CCCC3)C3CCCCC3)cc2c1,2,49,63,1
O=C1Nc2ccccc2OC1CC(=O)N1CCN(c2cccc(C(F)(F)F)c2)CC1 (stereo unspecified),35,3,86*,1
CN(C)N1C(=O)CC(NNC(=O)c2ccncc2)C1=O (stereo unspecified),-11,-2,-6,3
O=C(CSc1nnc(NC(=O)c2ccc(S(=O)(=O)N3CCOCC3)cc2)s1)Nc1ccccc1C(F)(F)F,-2,92*,14,4
COc1ccc(NC(=S)NCCc2ccccc2)c(OC)c1,48,7,9,0
CC(Oc1ccc(Cl)cc1)C(=O)NNC(=S)NC(=O)c1ccco1 (stereo unspecified),85,9,16,1
O=C(COC(=O)c1ccc[nH]c1=O)c1ccc(Cl)s1,1,-7,-16,0
CCn1c(SCc2nc3scc(-c4ccccc4)c3c(=O)[nH]2)nnc1-c1ccc(Cl)cc1,-20,-8,93*,6
CCOC(=O)C1=C(Nc2ccccc2)CC(C)(O)C(C(=O)OCC)C1c1ccc(Cl)cc1 (stereo unspecified),71*,5,15,2
SMILES,WT yeast gro inh,Lmaj promast,CHOP inhibitor,RAM network inh
O=C(CN1CCCc2ccccc21)Nc1ccc(F)cc1[N+](=O)[O-],-1,-3,74*,2
Cc1cc(C)c(S(=O)(=O)/N=C2/C=C(SCC(=O)O)C(=O)c3ccccc32)cc1C,66*,100*,-20,5
O=C1OC(c2cccs2)=N/C1=C\c1ccc(-c2cccc(Cl)c2)o1,0,2,11,.
Cc1ccc(-c2c(C(=O)Nc3ccccc3C)c(C)[nH]c(=S)c2C#N)o1,0,-4,4,8.5*
CCC(C)NC(=O)CSc1nnc(-c2c[nH]c3ccccc23)o1 (stereo unspecified),-6,-14,5,0
CC(=O)c1cc(C#N)c(SCC(=O)O)nc1C,17,7,19,1
Clc1ccc(OCCn2ccnc2)c(Br)c1,48,31,12,1
COc1ccc(C2=NOC(C)(c3nnc(-c4ccc(F)cc4)o3)C2)cc1 (stereo unspecified),.,.,-8,.
COc1ccc(N2CCN(C(=O)c3ccc(C(C)(C)C)cc3)CC2)cc1,16,0,85*,1
O=C(Nc1ccccc1)N1CCN(Cc2ccc3c(c2)OCO3)CC1,7,-3,12,0
Cc1ccc2cc3c(nc2c1)N(c1ccccc1)CC3,7,-3,22,1
